Screening results as filed in PubChem BioAssay.
FLuc modulator = counter-screen for miR-21 project: firefly luciferase inhibitors or activators | P08659 | purified FLuc, Km substrates, luminescence inhibition | Potency, µM (series often up to 57.5 µM), hits mostly inhibitors | 360,000 tested, 6.9% active | AID 588342; further: nearly all actives have a fitted effect of over 55% in size
Target sequence (P08659 whole entry, looked up): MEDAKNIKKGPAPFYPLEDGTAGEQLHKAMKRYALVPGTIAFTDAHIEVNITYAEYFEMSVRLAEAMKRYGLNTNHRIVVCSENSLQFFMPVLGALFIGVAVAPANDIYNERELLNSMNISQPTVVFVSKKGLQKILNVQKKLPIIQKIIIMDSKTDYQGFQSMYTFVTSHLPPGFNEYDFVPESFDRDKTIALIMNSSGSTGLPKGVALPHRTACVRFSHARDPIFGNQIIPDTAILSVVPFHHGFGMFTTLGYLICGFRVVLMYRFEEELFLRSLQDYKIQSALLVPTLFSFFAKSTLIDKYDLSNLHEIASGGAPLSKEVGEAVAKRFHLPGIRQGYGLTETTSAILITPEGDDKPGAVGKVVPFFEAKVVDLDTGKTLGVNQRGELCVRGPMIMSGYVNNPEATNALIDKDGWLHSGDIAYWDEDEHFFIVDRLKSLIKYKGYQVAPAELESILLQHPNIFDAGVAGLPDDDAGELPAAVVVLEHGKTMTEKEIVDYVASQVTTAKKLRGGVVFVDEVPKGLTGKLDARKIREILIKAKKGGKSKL
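Purified P. pyralis luciferase, 10 nM final, with Km-level 10 uM D-luciferin and 10 uM ATP in 50 mM Tris acetate pH 7.5, 10 mM Mg acetate, 0.01% Tween-20, 0.05% BSA; 6-point qHTS titration about 60 µM downward; luminescence read.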
Rab9 promoter act = Rab9 promoter activation; Huh7 Rab9 promoter-luciferase reporter, luminescence, 24 h; Potency, µM (top dose mostly 9.22 µM), usual class: activators; 320,000 tested, 2.8% active; AID 485297; further: nearly all actives have a fitted effect of over 60% in size
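Huh7 cells stably carrying a Rab9 promoter-luciferase reporter, 1500 cells per well in OP-MEM I with 10% FBS, treated with compound 24 hours at 37C. Luciferase activity read by luminescence after 10 minutes with Amplite reagent.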
SMN2 splice enh = increases expression of the SMN2 splice variant; 210,000 tested, 2.8% active; HEK293 SMN2-luciferase splicing reporter, luminescence, 30-36 h; Potency, µM (top dose mostly 46.1 µM), usual class: activators; further: nearly all actives have a fitted effect of over 55% in size
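qHTS luciferase splicing reporter: luminescence rises when SMN2 exon 7 is included in transfected HEK293 cells. Compound exposure lasted 30-36 h at 37C, with 4.5 mM final sodium butyrate as control, followed by a ONE-Glo read.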
NPC1 promoter act = activators of NPC1 promoter; Huh7 NPC1 promoter luciferase reporter, 24 h; Potency, µM (doses to about 9.22 µM), usual class: activators; 320,000 tested, 2.4% active; AID 485313; further: nearly all actives have a fitted effect of over 60% in size
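Stably transfected Huh7 (NPC1 promoter→luciferase), 1500 cells/well in Opti-MEM + 10% FBS, 2 h settle, then compound 24 h at 37 °C. Luminescence after 10 min with Amplite reagent.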
ELG1 DNA repair = blocks ELG1-dependent DNA repair in HEK293T cells | Potency, µM (series often up to 46.1 µM), hits mostly inhibitors | HEK293T ELG1-luciferase reporter, luminescence, 16 h; DNA damage induced by 5-fluorouridine | 330,000 tested, 2.3% active; further: nearly all actives have a fitted effect of over 55% in size
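Luminescence from the luciferase reporter, measured 30 min after ONE-Glo reagent at room temperature, was the read-out. Beforehand, 2,000 cells per well were exposed for 16 hr at 37 °C to 5-fluorouridine together with compound or vehicle.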
ELG1 genotox = inducers of genotoxicity in HEK293T ELG1-luciferase cells; 330,000 tested, 1.3% active; HEK293T ELG1-luciferase reporter, luminescence, 16 h; Potency, µM (series often up to 46 µM), most hits filed as activators; AID 504466; further: nearly all actives have a fitted effect of over 60% in size
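Quantitative HTS format in 1536-well plates. HEK293T ELG1-luciferase reporter cells receive test compound and are incubated 16 hr at 37 °C, 5% CO2; ONE-Glo added, 30 min room temperature, then luminescence read.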
Large screens that a line does not name were inactive. An excerpt weighted towards active compounds, which were near 9.3% of everything screened. The call rests on the fitted dose curve; in most records, active means well fitted curve in the direction sought with a large enough effect; inconclusive means small, poorly fitted or top-dose-only effect, or another doubt; inactive means no such curve, though single readings can be large; an effect the other way counts as inactive or inconclusive.

O=C(Oc1ccc(OC(=O)C2CCC2)cc1)C1CCC1	FLuc modulator inconclusive
CC(C)NC(=O)c1cc2c(s1)CCCC2	FLuc modulator inconclusive, ELG1 DNA repair inconclusive
Nc1ccc2oc3ccc(N)cc3c(=O)c2c1	FLuc modulator 23.9µM, Rab9 promoter act 3.98µM, SMN2 splice enh inconclusive, NPC1 promoter act 2.51µM, ELG1 DNA repair inconclusive, ELG1 genotox inconclusive
COc1ccc2[nH]c3c(=O)n(/N=C/[C@H]4C(C)C=C(C)CC4C)c(=O)[nH]c3c2c1 (some centres undefined)	ELG1 DNA repair inconclusive
COc1ccc(/C(C)=N/NS(=O)(=O)c2ccccc2)c(OC)c1	none
Cn1cnnc1Sc1cc(N2CCN(S(=O)(=O)c3ccc(Cl)c(Cl)c3)CC2)ccc1[N+](=O)[O-]	none
Cc1cc(C)cc(OCCSc2nc3ccc(NC(=O)c4cccs4)cc3s2)c1	none (no result: Rab9 promoter act, SMN2 splice enh, NPC1 promoter act, ELG1 DNA repair, ELG1 genotox)
COCCCNC(=O)c1ccc(Cn2c(SCc3ccc(F)cc3)nc3cccnc32)cc1	FLuc modulator 3.4µM (no result: Rab9 promoter act, SMN2 splice enh, NPC1 promoter act, ELG1 DNA repair, ELG1 genotox)
CC1CCCCN1C(=O)COC(=O)c1n[nH]c2ccccc12 (centres undefined)	FLuc modulator 15µM, Rab9 promoter act inconclusive, ELG1 DNA repair inconclusive, ELG1 genotox 18µM
Fc1cccc(Cl)c1CNc1ccc(N2CCCC2)cc1	FLuc modulator 9.5µM, ELG1 DNA repair inconclusive
COc1cc(CCN2C(=O)c3cccc4cccc(c34)C2=O)c(S(=O)(=O)NCCO)cc1OC	FLuc modulator 13µM, ELG1 DNA repair 4.6µM (no result: SMN2 splice enh)
Cc1cc(N/N=C/c2ccccc2Br)nc2ccccc12	FLuc modulator 12µM, ELG1 DNA repair inconclusive
CCc1ccc(C(=O)Cn2ncc(Cl)c(Cl)c2=O)cc1	FLuc modulator 7.6µM (no result: SMN2 splice enh)
CCOc1ccc(C(=O)Nc2cccc(NC(=O)c3ccc(C(C)(C)C)cc3)c2)cc1Br	FLuc modulator 1.5µM, SMN2 splice enh inconclusive (no result: Rab9 promoter act, NPC1 promoter act, ELG1 DNA repair, ELG1 genotox)
Cc1cc(Cl)c(S(=O)(=O)N2CCSCC2)cc1OCC(=O)NC1CCCCC1	ELG1 DNA repair 9.2µM
COc1ccccc1Nc1nc(N)nc(CSC(=S)N2CCCCC2)n1	FLuc modulator 16.9µM, ELG1 DNA repair inconclusive (no result: SMN2 splice enh)
COc1ccc(N2CCN(CC(=O)Nc3ccccc3C(=O)NCc3ccccc3)CC2)cc1	ELG1 DNA repair 7.08µM (no result: SMN2 splice enh)
Cc1ccccc1-c1ncnn1-c1sc2c(c1C#N)CCCCC2	FLuc modulator 0.338µM (no result: Rab9 promoter act, NPC1 promoter act, ELG1 DNA repair, ELG1 genotox)
CCCN(Cc1ccccc1)C(=S)Nc1ccc(SC(F)F)cc1	ELG1 DNA repair 23µM
CCC(=O)N1CCN(c2ccc(NC(=O)c3ccc([N+](=O)[O-])o3)cc2Cl)CC1	ELG1 DNA repair inconclusive
Cc1ccc(OC(C)C(=O)N=Nc2c(O)[nH]c3ccc([N+](=O)[O-])cc23)cc1 (centres undefined)	none (no result: SMN2 splice enh)
COc1ccc(C2CC(c3cccc(C(F)(F)F)c3)=NN2c2ccc(S(N)(=O)=O)cc2)cc1 (centres undefined)	none (no result: FLuc modulator, Rab9 promoter act, SMN2 splice enh, NPC1 promoter act)
Cc1cc(-c2ccccc2)nc(-c2ccccc2)c1C	FLuc modulator 0.17µM, Rab9 promoter act inconclusive, ELG1 DNA repair inconclusive, ELG1 genotox 21µM (no result: SMN2 splice enh)
O=C(/C=C/c1ccccc1)c1ccccn1	FLuc modulator 1.3µM, Rab9 promoter act inconclusive, NPC1 promoter act inconclusive, ELG1 DNA repair inconclusive
Brc1ccc(/C=N/Nc2ccccc2)cc1	FLuc modulator 17µM, Rab9 promoter act inconclusive, ELG1 DNA repair inconclusive, ELG1 genotox inconclusive
CCOC(=O)c1c(C)nc2sc3c(=O)[nH]cnc3c2c1-c1ccc(OC)cc1	ELG1 DNA repair 20.6µM
O=S(=O)(Cc1ccccc1)N=Nc1c(O)[nH]c2ccc(Br)cc12	none (no result: SMN2 splice enh)
